Laboratory results published in PubChem BioAssay AID1159580 (chemical genetic matrix, 2015).
Where “and” joins values, the source holds several entries; their conditions need not be identical. Identical values can stand only once. About 2,000 (36%) of roughly 5,500 compounds were called active. Not shown: some 18% with an inconclusive outcome. Rule as the data show it: active = normalized growth mostly below about 0.91 (no sharp cut-off); inconclusive = no clear call, values can overlap the other calls; inactive = mostly above about 0.92. The list shows a part of the results.

Assay: chemical genetic growth profiling, strain panel (AID 1159580);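 also: tested at 20 µM; growth read once vehicle control cultures reached saturation at 30 °C; 1 = growth at the plate median or of vehicle wells; lower values mean less growth of the strain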
Settings: S. cerevisiae deletion strains, growth OD

Measured: normalized growth

CC(C)=CC1C(CO)C1(C)C (centres undefined)
inactive: locus YAL021C, strain ccr4, stronger effect = lower value 1.01 | locus YAL026C, strain drs2, stronger effect = lower value 1.03 | locus YAL030W, strain snc1, stronger effect = lower value 1.02 | locus YBL061C, strain skt5, stronger effect = lower value 1.02 | locus YBR009C, strain hhf1, stronger effect = lower value 1.03 | locus YBR021W, strain FUR4, stronger effect = lower value 1.02 | locus YBR023C, strain chs3, stronger effect = lower value 1.02 | locus YBR171W, strain sec66, stronger effect = lower value 1.03 | locus YBR229C, strain ROT2, stronger effect = lower value 1.02 | locus YBR231C, strain swc5, stronger effect = lower value 1.02 | locus YBR279W, strain paf1, stronger effect = lower value 1.02 | locus YCL011C, strain gbp2, stronger effect = lower value 1.02 | locus YCL016C, strain dcc1, stronger effect = lower value 1.02 | locus YCL029C, strain bik1, stronger effect = lower value 0.994 | locus YCL061C, strain MRC1, stronger effect = lower value 1.01 | locus YCL069W, strain vba3, stronger effect = lower value 1.01 | locus YCR088W, strain abp1, stronger effect = lower value 1.02 | locus YDL005C, strain med2, stronger effect = lower value 1.03 | locus YDL035C, strain GPR1, stronger effect = lower value 1.03 | locus YDL040C, strain nat1, stronger effect = lower value 1.02 | locus YDL074C, strain BRE1, stronger effect = lower value 1.03 | locus YDL101C, strain DUN1, stronger effect = lower value 1.03 | locus YDL185W, strain tfp1, stronger effect = lower value 0.999 | locus YDL192W, strain arf1, stronger effect = lower value 1.01 | locus YDR001C, strain nth1, stronger effect = lower value 1.01 | locus YDR069C, strain doa4, stronger effect = lower value 1.04 | locus YDR101C, strain arx1, stronger effect = lower value 1 | locus YDR137W, strain rgp1, stronger effect = lower value 1.04 | locus YDR159W, strain sac3, stronger effect = lower value 1.03 | locus YDR162C, strain NBP2, stronger effect = lower value 1.03 | locus YDR195W, strain ref2 0.992 | locus YDR297W, strain sur2, stronger effect = lower value 1.03 | locus YDR318W, strain mcm21, stronger effect = lower value 0.995 | locus YDR334W, strain swr1, stronger effect = lower value 1.02 | locus YDR335W, strain msn5, stronger effect = lower value 1.02 | locus YDR388W, stronger effect = lower value 0.999 | locus YDR392W, strain spt3, stronger effect = lower value 0.981 | locus YDR502C, strain sam2, stronger effect = lower value 0.994 | locus YEL003W, strain gim4, stronger effect = lower value 1.02 | locus YEL037C, strain rad23, stronger effect = lower value 1.02 | locus YEL061C, strain CIN8 (second series), stronger effect = lower value 1.01 | locus YEL061C, strain CIN8, stronger effect = lower value 1.01 | locus YER015W, strain faa2, stronger effect = lower value 1.02 | locus YER016W, strain bim1, stronger effect = lower value 1.02 | locus YER110C, stronger effect = lower value 1.01 | locus YER111C, strain swi4, stronger effect = lower value 1.02 | locus YER155C, strain BEM2 (second series), stronger effect = lower value 1.04 | locus YER155C, strain BEM2, stronger effect = lower value 1.01 | locus YER167W, strain BCK2, stronger effect = lower value 1.02 | locus YFR010W, strain ubp6, stronger effect = lower value 1.03 | locus YGL078C, strain dbp3, stronger effect = lower value 1 | locus YGL086W, strain mad1, stronger effect = lower value 1.01 | locus YGL167C, strain pmr1, stronger effect = lower value 1.02 | locus YGL173C, strain kem1, stronger effect = lower value 1.02 | locus YGL227W, strain vid30, stronger effect = lower value 1.02 | locus YGL240W, strain doc1, stronger effect = lower value 1.04 | locus YGL248W, strain PDE1, stronger effect = lower value 1.03 | locus YGL253W, strain hxk2, stronger effect = lower value 1.02 | locus YGR078C, strain PAC10, stronger effect = lower value 1.04 | locus YGR135W, strain pre9, stronger effect = lower value 1.01 | locus YGR252W, strain gcn5, stronger effect = lower value 0.989 | locus YHR013C, strain ard1, stronger effect = lower value 1.04 | locus YHR027C, strain rpn1, stronger effect = lower value 1.02 | locus YHR030C, strain SLT2, stronger effect = lower value 1.02 and 0.985 | locus YHR079C, strain IRE1 (second series), stronger effect = lower value 1.01 | locus YHR079C, strain IRE1, stronger effect = lower value 0.994 | locus YHR094C, strain hxt1, stronger effect = lower value 0.984 | locus YHR129C, strain ARP1, stronger effect = lower value 1.02 | locus YHR142W, strain chs7, stronger effect = lower value 1.01 | locus YHR200W, strain rpn10, stronger effect = lower value 1 | locus YIL066C, strain RNR3, stronger effect = lower value 1.04 | locus YIL073C, strain SPO22, stronger effect = lower value 1.02 | locus YIL125W, strain kgd1, stronger effect = lower value 1.01 | locus YIR030C, strain dcg1, stronger effect = lower value 1 | locus YJL092W, strain hpr5, stronger effect = lower value 1.01 | locus YJL095W, strain BCK1 (second series), stronger effect = lower value 1.02 | locus YJL095W, strain BCK1, stronger effect = lower value 1.04 and 0.986 | locus YJL115W, strain asf1, stronger effect = lower value 1.02 | locus YJL129C, strain trk1, stronger effect = lower value 1.02 | locus YJL134W, strain LCB3, stronger effect = lower value 1.02 | locus YJL154C, strain vps35, stronger effect = lower value 1 | locus YJL164C, strain tpk1, stronger effect = lower value 1.02 | locus YJL166W, strain qcr8, stronger effect = lower value 1.02 | locus YJL168C, strain set2, stronger effect = lower value 0.997 | locus YJL187C, strain SWE1 (second series), stronger effect = lower value 1.04 | locus YJL187C, strain SWE1, stronger effect = lower value 1.02 | locus YJR043C, strain POL32, stronger effect = lower value 1.04 | locus YJR066W, strain TOR1, stronger effect = lower value 0.957 | locus YKL009W, strain mrt4, stronger effect = lower value 1 | locus YKL068W, stronger effect = lower value 1.01 | locus YKL085W, strain MDH1 (second series), stronger effect = lower value 0.998 | locus YKL085W, strain MDH1, stronger effect = lower value 0.998 | locus YKL160W, strain elf1, stronger effect = lower value 1.01 | locus YKL190W, strain CNB1, stronger effect = lower value 1.02 | locus YKR001C, strain vps1, stronger effect = lower value 1.01 | locus YKR026C, strain gcn3, stronger effect = lower value 0.994 | locus YKR091W, strain srl3, stronger effect = lower value 1.02 | locus YLL001W, strain dnm1, stronger effect = lower value 1.03 | locus YLL026W, stronger effect = lower value 1.02 | locus YLL041C, strain sdh2, stronger effect = lower value 1.01 | locus YLR027C, strain aat2, stronger effect = lower value 1.02 | locus YLR039C, strain RIC1, stronger effect = lower value 1.07 | locus YLR058C, strain SHM2, stronger effect = lower value 1.02 | locus YLR102C, strain apc9, stronger effect = lower value 0.989 | locus YLR113W, strain HOG1, stronger effect = lower value 0.976 | locus YLR221C, strain rsa3, stronger effect = lower value 1.02 | locus YLR258W, strain gsy2, stronger effect = lower value 1.03 | locus YLR262C, strain YPT6 (second series), stronger effect = lower value 1.02 | locus YLR262C, strain YPT6, stronger effect = lower value 1.07 | locus YLR268W, strain sec22, stronger effect = lower value 0.999 | locus YLR320W, strain mms22, stronger effect = lower value 1.04 | locus YLR330W, strain CHS5, stronger effect = lower value 1.02 | locus YLR342W, strain FKS1 (second series), stronger effect = lower value 1.02 | locus YLR342W, strain FKS1, stronger effect = lower value 1.03 | locus YLR357W, strain rsc2, stronger effect = lower value 1.04 | locus YLR370C, strain arc18, stronger effect = lower value 1.01 | locus YLR371W, strain rom2, stronger effect = lower value 1 | locus YLR384C, strain iki3, stronger effect = lower value 0.999 | locus YLR418C, strain cdc73, stronger effect = lower value 0.99 | locus YML016C, strain PPZ1, stronger effect = lower value 1.02 | locus YML032C, strain rad52, stronger effect = lower value 0.997 | locus YML120C, strain ndi1, stronger effect = lower value 1.02 | locus YML124C, strain tub3, stronger effect = lower value 1.01 | locus YMR058W, strain fet3, stronger effect = lower value 1.01 | locus YMR078C, strain ctf18, stronger effect = lower value 0.99 | locus YMR125W, strain sto1, stronger effect = lower value 1.03 | locus YMR129W, stronger effect = lower value 1.01 | locus YMR205C, strain PFK2, stronger effect = lower value 1.04 | locus YMR223W, strain ubp8, stronger effect = lower value 1.01 | locus YMR231W, strain pep5, stronger effect = lower value 1.02 | locus YMR263W, strain SAP30, stronger effect = lower value 1.03 | locus YMR307W, strain GAS1, stronger effect = lower value 1.11 | locus YNL067W, strain RPL9B, stronger effect = lower value 1.04 | locus YNL071W, strain lat1, stronger effect = lower value 1.02 | locus YNL153C, strain GIM3, stronger effect = lower value 1.04 | locus YNL183C, strain NPR1, stronger effect = lower value 0.955 | locus YNL209W, strain ssb2, stronger effect = lower value 1.03 | locus YNL233W, strain BNI4, stronger effect = lower value 1.03 | locus YNL248C, strain rpa49, stronger effect = lower value 1.02 | locus YNL250W, strain rad50, stronger effect = lower value 0.994 | locus YNL271C, strain bni1, stronger effect = lower value 1 | locus YNL298W, strain CLA4, stronger effect = lower value 0.998 | locus YNL307C, strain MCK1, stronger effect = lower value 1.01 | locus YNL322C, strain KRE1 (second series), stronger effect = lower value 1.02 | locus YNR049C, strain mso1, stronger effect = lower value 1.03 | locus YNR052C, strain pop2, stronger effect = lower value 0.995 | locus YOL012C, strain htz1 0.795 | locus YOL147C, strain pex11, stronger effect = lower value 0.993 | locus YOR001W, strain rrp6, stronger effect = lower value 1.01 | locus YOR061W, strain CKA2, stronger effect = lower value 1.02 | locus YOR069W, strain VPS5, stronger effect = lower value 1.02 | locus YOR070C, strain gyp1, stronger effect = lower value 1.02 | locus YOR080W, strain dia2, stronger effect = lower value 1.02 | locus YOR083W, strain WHI5, stronger effect = lower value 1.01 | locus YOR106W, strain vam3, stronger effect = lower value 1.02 | locus YOR136W, strain idh2, stronger effect = lower value 0.991 | locus YOR144C, strain elg1, stronger effect = lower value 0.991 | locus YOR184W, strain ser1, stronger effect = lower value 1.01 | locus YOR231W, strain MKK1, stronger effect = lower value 0.978 | locus YOR265W, strain rbl2, stronger effect = lower value 1.02 | locus YOR270C, strain vph1, stronger effect = lower value 1.03 | locus YOR290C, strain snf2, stronger effect = lower value 0.991 | locus YOR316C, strain cot1, stronger effect = lower value 0.991 | locus YPL051W, strain arl3, stronger effect = lower value 1.01 | locus YPL078C, strain atp4, stronger effect = lower value 1.01 | locus YPL106C, strain sse1, stronger effect = lower value 1.01 | locus YPL240C, strain hsp82, stronger effect = lower value 1.03 | locus YPL241C, strain CIN2, stronger effect = lower value 1.02 | locus YPL256C, strain CLN2, stronger effect = lower value 0.97 | locus YPR119W, strain clb2, stronger effect = lower value 0.989 | locus YPR141C, strain kar3, stronger effect = lower value 1 | locus YPR163C, strain tif3, stronger effect = lower value 0.99 | locus YPR167C, strain met16, stronger effect = lower value 1.01 | strain wtn01, stronger effect = lower value 0.99
